In ChEMBL document CHEMBL1157539, “Thousands of chemical starting points for antimalarial lead identification” (Nature, 2010):

Assays:
Format in all cases: functional
Plasmodium falciparum [1] = assay: GSK_TCMDC: Inhibition of Plasmodium falciparum 3D7 in whole red blood cells, using parasite LDH activity as an index of growth. Test compounds present at 2uM
Plasmodium falciparum [2] = assay: GSK_TCMDC: Inhibition of Plasmodium falciparum Dd2 in whole red blood cells, using parasite LDH activity as an index of growth. Test compounds present at 2uM
HepG2 = assay: GSK_TCMDC: Percent inhibition of human HepG2 cell line. Test compounds present at 10uM.

| SMILES | Inhibition (Plasmodium falciparum [1]) | Inhibition (Plasmodium falciparum [2]) | Inhibition (HepG2) |
| --- | --- | --- | --- |
| COc1c(C2CCN(CCCCNC(=O)c3ccc(-c4ccc(C(F)(F)F)cc4)c(C(=O)OC(C)C)c3)CC2)ccc2c1CCCC2 | 90% | 30% | 24% |
| O=C(NCCCCCN1CCC(c2c[nH]c3ccccc23)CC1)Nc1cccc(C(F)(F)F)c1 | 97% | 11% | 51% |
| C[C@H](NC(=O)c1c(CN2CCN(C(=O)C(C)(C)C)CC2)c(-c2cccs2)nc2ccccc12)C1CCCCC1 | 89% | 62% | 2% |
| Clc1cccc(C=NN=c2cc[nH]c3ccccc23)c1 | 100% | 44% | 5% |
| COCCCNC(=O)c1ccc(O)c(-c2cc(Cl)cc(Cl)c2)c1 | 94% | 34% | 22% |
| O=C(Nc1ccccc1)N(Cc1cccc(-c2ccc(CNCCc3ccccc3)cc2)c1)C1CCN(Cc2ccccc2)CC1.O=C(O)C(F)(F)F | 100% | 95% | 100% |
| CC(C)c1cccc(OCC2CCN(c3ncc(C(=O)NC4CC4)cc3Cl)CC2)c1 | 94% | 95% | 9% |
| CC(C)(C)NS(=O)(=O)c1cc(C(=O)N2CCC(CCN3CCC(C(=O)c4ccc(F)cc4)CC3)(c3cccc(F)c3)CC2)c(Cl)cc1F | 99% | 99% | 0% |
| COc1ccc(CNCc2ccc(-c3ccc(-c4nc5cc(C(F)(F)F)ccc5[nH]4)cc3)cc2)cc1.O=C(O)C(F)(F)F | 100% | 99% | 75% |
| Cc1ccc(Nc2nc3cc(N(C)c4ccnc(Nc5cccc(CS(C)(=O)=O)c5)n4)ccc3o2)cc1.O=C(O)C(F)(F)F | 90% | 16% | 0% |
| O=C(Cn1c(CCc2cccc(F)c2F)nc(=O)c2ccccc21)N(Cc1ccc(-c2ccc(C(F)(F)F)cc2)cc1)C1CCN(C2=NCCS2)CC1.O=C(O)C(O)C(O)C(=O)O | 81% | 85% | 62% |
| COc1cccc(CN2CCC3(CC2)CN(C(=O)Nc2ccc(Cl)c(Cl)c2)C3)c1 | 97% | 2% | 29% |
| O=C(Nc1ccccc1)N(Cc1ccccc1-c1cccc(CNC2CCCC2)c1)C1CCN(Cc2ccccc2)CC1.O=C(O)C(F)(F)F | 100% | 84% | 36% |
| CN1CCN(c2ccc(-c3nc4ccc(OCc5cc(Cl)cc(Cl)c5)c(C(N)=O)c4[nH]3)cc2)CC1 | 100% | 85% | 45% |
| CCCN1CCN(CCNC(=O)c2cccc(Nc3nccc(Nc4ccc(Oc5ccccc5)cc4)n3)c2)CC1 | 99% | 96% | 56% |
| O=C(c1cccc(-c2ccc(-c3nc4cc(F)ccc4[nH]3)s2)c1)N1CCCCC1CN1CCC(O)C1 (configuration not stated) | 100% | 85% | 23% |
| O=C(O)C(F)(F)F.O=S(=O)(NCCN1CCCC1)c1ccc(-c2ccc(CNCc3ccccc3)cc2)cc1 | 99% | 28% | 47% |
| COc1ccc(-c2nc3c(NCc4ccccc4)nccc3[nH]2)c(OC)c1 | 99% | 21% | 16% |
| O=C(O)C(F)(F)F.O=S(=O)(NCCN1CCCC1)c1ccc(-c2ccc(CNCc3ccsc3)cc2)cc1F | 96% | 40% | 27% |
| CNc1ccc(CNCc2ccc(-c3ccc(-c4nc5cc(F)ccc5[nH]4)cc3)cc2)cc1.O=C(O)C(F)(F)F | 100% | 95% | 38% |

| SMILES | Inhibition (Plasmodium falciparum [1]) | Inhibition (Plasmodium falciparum [2]) | Inhibition (HepG2) |
| --- | --- | --- | --- |
| CC(CC(=O)NCC1(c2ccc(F)cc2Cl)CCOCC1)C(=O)c1ccc(Cl)cc1 (configuration not stated) | 99% | 91% | 6% |
| CCOc1ccc2ccccc2c1C(=O)Nc1cc(C)nn1-c1nc(C)cc(=O)[nH]1 | 93% | 86% | 28% |
| c1ccc2cc3c(Nc4ccc(N5CCCCC5)cc4)ccnc3cc2c1 | 100% | 36% | 21% |
| CCOC(=O)c1c(NC(NC(=O)c2ccc(C(C)(C)C)cc2)C(Cl)(Cl)Cl)sc2c1CCCC2 (configuration not stated) | 98% | 94% | 1% |
| CCOC(=O)c1cccc(NC(=N)Nc2nc(C)cc(NCCc3ccccc3)n2)c1 | 100% | 72% | 21% |
| COc1ccc(CCN(C)CCOc2ccc(NC(=O)c3cccc4c(=O)c5cc(SC)ccc5[nH]c34)cc2)cc1OC | 97% | 82% | 52% |
| CC(C)CNC(=O)c1cncc(-c2ccc(CNC3Cc4ccccc4C3)cc2)c1.O=C(O)C(F)(F)F | 99% | 37% | 5% |
| CN1CCN(c2ccnc3ccc(NC(=O)Cc4cccc(Cl)c4Cl)cc23)CC1 | 100% | 64% | 8% |
| CCOC(=O)CNCC(=O)c1ccc(OCc2ccccc2)cc1.Cl | 95% | 43% | 4% |
| CC(C)Cn1c(N)cc(=O)n(C)c1=O | 100% | 0% | 3% |
| CCOc1cc(Br)c(C(C)NC(=O)c2cccc(OC)c2)cc1OCC (configuration not stated) | 90% | 37% | 0% |
| CC(C)(C)c1ccc2[nH]c(-c3ccc(C(=O)NCc4cccc(C(F)(F)F)c4)cc3)nc2c1 | 98% | 26% | 9% |
| Cc1ccc(Nc2nccc(NCC(O)c3ccc(C(F)(F)F)cc3)n2)cc1 (configuration not stated) | 100% | 100% | 53% |
| Cc1cc(Oc2cc(NC(=O)c3sc4ncn(Cc5ccccc5F)c(=O)c4c3C)cc([N+](=O)[O-])c2)ccc1Cl | 94% | 24% | 2% |
| CCOc1ccc2ccccc2c1CNCCCCCCNCc1c(OCC)ccc2ccccc12.CS(=O)(=O)O | 100% | 89% | 100% |
| O=C(Nc1ccc(-c2ccc(-c3nc4ccccc4[nH]3)cc2)cc1)Nc1ccc(Cl)c(Cl)c1 | 100% | 100% | 68% |
| c1cncc(CN2CCN(Cc3ccc(-c4ccc(-c5nc6ccccc6[nH]5)s4)cc3)CC2)c1 | 97% | 34% | 32% |
| Oc1ccc(Nc2nc(NCc3ccco3)c3ccccc3n2)cc1 | 100% | 78% | 7% |
| COCCN1CCC(N(Cc2ccc(-c3ccc(C(F)(F)F)cc3)cc2)C(=O)Cn2c(CCc3cccc(F)c3F)cc(=O)c3c2CCC3)CC1.O=C(O)C(O)C(O)C(=O)O | 85% | 48% | 31% |
| FC(F)(F)c1cccc(CNC2CCN(CC3CCCCC3)CC2)c1.O=C(O)C(F)(F)F | 100% | 12% | 0% |

| SMILES | Inhibition (Plasmodium falciparum [1]) | Inhibition (Plasmodium falciparum [2]) | Inhibition (HepG2) |
| --- | --- | --- | --- |
| CO/C(=C\C=C\c1cc2cc(Cl)c(Cl)cc2[nH]1)C(=O)NC1CCN(CCOc2ccccc2)CC1 | 100% | 94% | 35% |
| N#Cc1cccc(NC(=O)Nc2ccc(-c3cccc(-c4nc5cc(F)ccc5[nH]4)c3)cc2)c1 | 100% | 100% | 64% |
| Cn1c(-c2ccccc2)cc2c3c(=O)cc(C(F)(F)F)[nH]c3ccc21 | 95% | 49% | 21% |
| Cc1ccc(O)cc1Nc1ccnc2ccc(-c3cccc(CNCCN(C)C)c3)cc12 | 100% | 46% | 0% |
| CC(C)OC(=O)c1ccc(NC(=O)N[C@@H](Cc2ccc(O)cc2)C(=O)NC2CCC(CCN3C4CCC3c3ccccc34)CC2)cc1.O=C(O)C(F)(F)F (some centres not stated) | 95% | 67% | 3% |
| Cc1ccccc1N1CCN(c2ncc(C(=O)NC3CC3)cc2Cl)CC1.O=C(O)C(F)(F)F | 91% | 96% | 23% |
| NCC1CCCN1Cc1cccc(-c2ccc(-c3nc4cc(C(F)(F)F)ccc4[nH]3)cc2)c1.O=C(O)C(F)(F)F (configuration not stated) | 100% | 95% | 20% |
| COc1ccc(-c2ccc(NC(=O)c3cccc(C#N)c3)cc2)cc1CN(C)C.O=C(O)C(F)(F)F | 100% | 10% | 11% |
| COc1ccc2ccccc2c1C=NN=c1cc[nH]c2ccc(F)cc12 | 87% | 10% | 11% |
| COc1ccc(Nc2ncc3c(-c4cccc(NC(=O)Cc5ccc(F)cc5)c4)c[nH]c3n2)cc1OC | 100% | 90% | 21% |
| COc1ccc(NC(=O)NC2CCN(c3ccnc4cc(Cl)ccc34)C2)cc1.O=C(O)C(F)(F)F (configuration not stated) | 100% | 69% | 10% |
| Fc1cc(Cl)ccc1Nc1ccnc2cc(-c3ccc(CNCCN4CCOCC4)o3)ccc12 | 100% | 100% | 13% |
| COc1ccc(CN2CCCN(Cc3cccc(NC(=O)c4ccc(Cl)c(Cl)c4)c3)CC2)cc1.O=C(O)C(F)(F)F | 86% | 19% | 38% |
| Cc1cc(NCCC(=O)Nc2ccccc2)nc(NCC2CCCCC2)n1.O=C(O)C(F)(F)F | 100% | 62% | 14% |
| O=C(Nc1ccc(-c2nc3ccccc3[nH]2)cc1)c1cccc(S(=O)(=O)N2CCCC2)c1 | 100% | 64% | 0% |
| CC(C)(C)c1nn(-c2ccc(Cl)cc2)c2[nH]c(=O)c(CNC3CCCC3)cc12 | 99% | 99% | 0% |
| Cc1ccc(NC(=O)Nc2ccccc2F)cc1-c1ccc(C(=O)Nc2ccncc2)cc1 | 99% | 54% | 36% |
| CN(C)Cc1cc(Nc2ccnc3cc(Cl)ccc23)ccc1O.Cl | 100% | 100% | 36% |
| COc1ccc2[nH]c(C)cc(=NN=Cc3cc(C)ccc3O)c2c1 | 100% | 100% | 78% |
